KDM4E inh: blocks human JMJD2E demethylase activity; B2RXH2; JMJD2E catalytic domain, FDH-coupled NADH fluorescence (FDH is formaldehyde dehydrogenase); Potency, µM (series often up to 57.1 µM), for the others: at the highest dose activity change, negative = inhibition, most hits filed as inhibitors; 230,000 tested, 1.6% active; active = well fitted inhibition curve with a large enough effect, not every such curve was filed as active; inconclusive = small, poorly fitted or top-dose-only effect, or another doubt; inactive = no such curve, though single readings can be large or run the other way;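 also: potency is read from the fitted curve at half-maximal effect; 0% = wells with enzyme and -100% = buffer wells without enzyme; nearly all actives have a fitted effect of over 50% in size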
HP1b chromo inh: blocks HP1-beta chromodomain binding to methylated histone tails; P83916; AlphaScreen HP1-beta / biotin-H3K9me3 peptide binding; Potency, µM (highest dose often 114 µM), for inactives: top-dose activity change, negative = inhibition, most hits filed as inhibitors; 390,000 tested, 0.56% active; AID 540317; also: potency is read from the fitted curve at half-maximal effect; nearly all actives have a fitted effect of over 70% in size
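Compound inhibition of the preformed complex between 50 nM HP1-beta and 50 nM biotinylated H3K9me3 peptide was read by AlphaScreen. Buffer was PBS pH 7.4 with 0.01% Tween-20. Incubations ran 30 min at room temperature, with 10 ug/mL donor/acceptor beads.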
L3MBTL1 block: L3MBTL1 (human) inhibition | Q9Y468 | AlphaScreen L3MBTL1–H3K9me1 peptide binding | Potency, µM (doses to about 57.1 µM), without a hit: at the highest dose activity, negative = inhibition, usual class: inhibitors | 230,000 tested, 0.66% active | AID 485360; also: potency is read from the fitted curve at half-maximal effect; % is scaled to controls: 0 for no effect and ±100 for the full control effect; nearly all actives have a fitted effect of over 60% in size
Target sequence (Q9Y468 whole entry, looked up): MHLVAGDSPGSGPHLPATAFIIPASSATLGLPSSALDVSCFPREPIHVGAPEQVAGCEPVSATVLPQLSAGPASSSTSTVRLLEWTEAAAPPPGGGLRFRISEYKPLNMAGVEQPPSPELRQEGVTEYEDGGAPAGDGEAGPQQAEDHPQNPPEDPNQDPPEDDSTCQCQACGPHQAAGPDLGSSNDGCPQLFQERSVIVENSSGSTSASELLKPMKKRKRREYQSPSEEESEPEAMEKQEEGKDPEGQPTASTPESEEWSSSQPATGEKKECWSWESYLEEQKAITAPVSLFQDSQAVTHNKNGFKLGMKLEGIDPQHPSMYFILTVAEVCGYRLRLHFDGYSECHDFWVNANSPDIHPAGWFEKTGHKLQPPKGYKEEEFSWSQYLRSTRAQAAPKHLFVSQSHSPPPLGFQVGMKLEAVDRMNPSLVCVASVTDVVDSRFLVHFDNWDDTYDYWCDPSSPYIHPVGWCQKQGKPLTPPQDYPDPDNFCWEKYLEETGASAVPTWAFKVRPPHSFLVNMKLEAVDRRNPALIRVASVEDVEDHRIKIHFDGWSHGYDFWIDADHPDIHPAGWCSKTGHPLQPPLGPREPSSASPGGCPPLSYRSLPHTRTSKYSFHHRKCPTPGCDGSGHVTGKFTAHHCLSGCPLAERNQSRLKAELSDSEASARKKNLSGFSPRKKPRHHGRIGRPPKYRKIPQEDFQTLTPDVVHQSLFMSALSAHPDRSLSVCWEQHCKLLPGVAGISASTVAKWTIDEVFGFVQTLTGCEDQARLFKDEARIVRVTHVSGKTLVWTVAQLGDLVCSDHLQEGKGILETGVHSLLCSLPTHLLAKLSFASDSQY
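AlphaScreen assay: L3MBTL1 (50 nM final) was preincubated 30 min at room temperature with biotinylated H3(1-15)K9me1 peptide (75 nM final), then 30 min with library compounds; streptavidin donor and nickel chelate acceptor beads (10 ug/mL final) added, 30 min dark.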
BAZ2B block: BAZ2B (human) inhibition; Q9UIF8; AlphaScreen BAZ2B-H3K14Ac peptide displacement; Potency, µM (series often up to 114 µM), for inactives: top-dose activity change, negative = inhibition, hits mostly inhibitors; 360,000 tested, 4.4% active; also: potency is read from the fitted curve at half-maximal effect; % is scaled to controls: 0 for no effect and ±100 for the full control effect; nearly all actives have a fitted effect of over 60% in size
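BAZ2B 50 nM plus b-H3(5-23)K14Ac 50 nM, PBS pH 7.4/0.01% Tween-20, 30 min RT; compound added (max 110 uM), 30 min RT; streptavidin donor/Ni-chelate acceptor beads 10 ug/mL final, 20 min dark; AlphaScreen read.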
PI5P4Ka inh: inhibitors of human PI5P4K alpha; PI5P4Kalpha enzyme, ADP-Glo luminescence, 60 min; stronger effect = lower value; 330,000 tested, 1.2% active; max response, %; P48426; active = max response of -50% or lower; inconclusive = between -30% and -50%; inactive = -30% or higher; also: value at the top dose of about 77 µM; % is scaled to controls: 0 for no effect and ±100 for the full control effect
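Human PI5P4Kalpha with substrate in 0.038 M HEPES pH 7.4, 0.28 mM EGTA, 0.1% CHAPS, 5% DMSO; reaction started with 5 microM ATP (final), 60 min at room temperature. ADP formed read by ADP-Glo luminescence.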
JMJD2A Tudor: inhibitors of human JMJD2A Tudor domain | AID 504339 | Potency, µM (series often up to 114 µM), without a hit: at the top dose activity change, negative = inhibition, hits mostly inhibitors | 390,000 tested, 4.4% active | AlphaScreen JMJD2A-Tudor / H3K4me3 peptide binding | O75164; also: potency is read from the fitted curve at half-maximal effect; % is scaled to controls: 0 for no effect and ±100 for the full control effect; nearly all actives have a fitted effect of over 50% in size
ADP-Glo counter: counter-screen for PI5P4K inhibitors: ADP-Glo detection interference, no enzyme; shares compounds with PI5P4Ka inh; ADP-Glo detection counter-screen, luciferase luminescence, no enzyme; Potency, µM (doses to about 76.9 µM), for the others: top-dose activity change, negative = inhibition, most hits filed as inhibitors; 1,100 tested, under 10 active; AID 743285
* = called active by the depositor; ? = inconclusive; . = not tested or not shown; [ ] = dose if it differs, or a comment. The list is not random: actives were taken first. Their share in the collection is about 5.7%. Unless noted, calls follow the shape of the dose curve; as a rule, active = well fitted curve in the direction sought with a large enough effect; inconclusive = small, poorly fitted or top-dose-only effect, or another doubt; inactive = no such curve, though single readings can be large; an effect the other way counts as inactive or inconclusive.

SMILES	KDM4E inh	HP1b chromo inh	L3MBTL1 block	BAZ2B block	PI5P4Ka inh	JMJD2A Tudor	ADP-Glo counter
O=C(Cc1ccc(S(=O)(=O)N2CCOCC2)s1)NC1CCCCC1	.	-26%	-22%	50µM*	-51*	?	-9%
CN1CCc2c(sc3c2C(=O)NC(c2ccccc2)N3)C1 (centres undefined)	?	0%	-4%	-1%	-10	-22%	.
Cc1cc(C)c2c(=O)n(CC(=O)N3CCC(Cc4ccccc4)CC3)sc2n1	?	.	-9%	1%	.	.	.
CCOc1ccc(CCNS(=O)(=O)c2cn(C)cn2)cc1OCC	.	7%	.	-16%	-26	-23%	0%
O=S(=O)(c1ccccc1)c1nc(-c2ccco2)oc1SCc1ccc(F)cc1	.	30%	.	2%	.	1%	.
COc1cc2ncnc(N[C@H](C)c3ccccc3)c2cc1OC	.	35%	.	-4%	-3	-9%	.
Cc1ccc(-c2csc3ncnc(NCCC(=O)O)c23)cc1C	.	29%	5%	10%	.	-17%	-2%
COCCNc1nc(NCCOc2ccccc2)c2sc(-c3ccccc3)cc2n1	.	.	.	.	.	.	-1%
COCCNC(=O)CCn1c(=O)c2cc(OC)c(OC)cc2n(CC(=O)Nc2ccc(Cl)cc2F)c1=O	.	6%	.	3%	.	-19%	.
O=C(OCC#CCSc1nnc(-c2cccc3ccccc23)o1)C1CCCC1	.	.	.	.	.	150%	.
Cc1nn2c(=O)[nH]cnc2c1Cl	.	.	.	.	-59*	.	3%
CC(Nc1nc2ncn(Cc3ccccc3)c2c(=O)[nH]1)C(=O)O (centres undefined)	4%	25%	21%	2%	-55*	-9%	-9%
CC1(C(=O)NS(=O)(=O)C2CC2)CCN(C(=O)c2ccccc2F)C1 (centres undefined)	.	.	.	.	-78*	.	0%
NS(=O)(=O)c1cccc(NC(=O)CSc2nnnn2-c2ccccc2)c1	5%	17%	.	-7%	-89*	-9%	-6%
COc1ccc(Cc2c(-c3ccco3)nc3ccc(Br)cn23)c(C)c1	.	.	.	.	-60*	.	-6%
O=[N+]([O-])c1cccnc1N1CCOCC1	10%	25%	-4%	-3%	.	-17%	.
CCCOc1ccc(CSc2ncn[nH]2)cc1	?	?	?	1%	-71*	3.2µM*	3%
O=S(=O)(Nc1ccccc1N1CCCCC1)c1ccc(Cl)s1	-1%	?	.	-37%	-55*	?	4%
O=C(NCc1ccc(F)cc1)C1CCN(c2cnccn2)CC1	?	-14%	9%	-3%	-53*	25µM*	1%
O=C(NC1CCCCC1)c1ccc2c(c1)N(Cc1ccc(Cl)cc1)C(=O)c1ccccc1S2(=O)=O	.	32%	.	-13%	.	-3%	.
Cc1oc(-c2ccc(Cl)cc2)cc1C(=O)N1CCC1(C)C(=O)O (centres undefined)	.	.	.	.	-52*	.	-4%
CC(=O)Nc1cc(-c2ccc(CO)cc2)cn2c(-c3ccc(F)c(Cl)c3)cnc12	.	.	.	.	-54*	.	1%
CCNC(=S)NS(=O)(=O)c1ccc(C)cc1	-1%	8%	10%	-37%	-7	-34%	.
O=c1cc(O)sc2ccccc12	3%	22%	7%	-2%	-8	-13%	.
CC(C)(C)NC(=O)C(=O)NNC(=O)COc1ccc(Br)cc1	1%	24%	1%	-4%	1	-3%	.
SMILES	KDM4E inh	HP1b chromo inh	L3MBTL1 block	BAZ2B block	PI5P4Ka inh	JMJD2A Tudor	ADP-Glo counter
O=C(CCCCn1c(=O)c2ccccc2n(Cc2ccccc2F)c1=O)NCc1ccccc1Cl	.	2%	.	-6%	.	-14%	.
CSc1ncccc1C(=O)Nc1ccc(OC(F)(F)F)cc1	1%	20%	9%	0%	-58*	11µM*	2%
O=C1C[C@H](c2ccc3ccccc3c2)N1S(=O)(=O)c1ccccc1[N+](=O)[O-]	.	39%	.	.	.	-28%	.
O=c1c2ccccc2[nH]c2ccc(O)cc12	.	?	.	56µM*	-73*	?	-11%
Cc1ccc(-c2onc3ccc(C(=O)/C=C/N(C)C)cc23)cc1	.	-3%	.	-39%	?	-32%	.
Cc1nonc1NC(=O)CSc1nnnn1-c1ccccc1	.	13%	.	2%	-7	5%	.
O=C(CCc1nc2ccccc2s1)NC1CCOC1=O (centres undefined)	3%	-11%	?	14%	?	-9%[11.4 µM]	.
CCOc1ccccc1NC(=O)c1c(NC(=O)CCC(=O)O)sc2c1CCCCC2	-1%	-24%	-9%	?	-10	45µM*	0%
CC(=O)NC12CC3CC(C1)CC(C(=O)OCC(=O)Nc1ncc(Cl)c(C)c1Cl)(C3)C2	-11%	4%	?	?	-52*	?	5%
Cc1ccc(C(=O)N/C(=C/c2ccccc2F)C(=O)NCCCn2ccnc2)cc1	.	5%	.	-33%	-2	-14%	.
Cc1oc(-c2ccc(Cl)cc2)cc1-c1nn2c(-c3ccoc3C)nnc2s1	-1%	-25%	?	4%	-65*	?	0%
N#Cc1c(-n2ncnc2-c2cccc(Br)c2)sc2c1CCCCC2	.	-9%	.	-11%	.	?	.
COC(=O)c1ccc(/C=N/Nc2nc(C)c(C)s2)cc1	?	32%	54%	4%	20	-27%	.
N#Cc1c(-c2ccc(Cl)cc2Cl)nc2n(c1=O)CCS2	-4%	28%	.	-16%	-54*	-14%	2%
CCOc1ccc(Br)cc1C1=NN(C(C)=O)C(c2ccc([N+](=O)[O-])s2)O1 (centres undefined)	.	-7%	.	?	-21	?	.
CCCn1c(=O)c2[nH]c(-c3ccc(S(=O)(=O)O)cc3)nc2n(CCC)c1=O	?	20%	-14%	-34%	-82*	-30%	-2%
COc1cc(/C=C(\C#N)C(N)=O)ccc1OS(=O)(=O)c1ccc(C)cc1	-6%	-4%	0%	-38%	-13	-19%	.
Fc1ccc(Nc2nc(NCc3ccco3)c3ccccc3n2)cc1	?	-15%	-23%	?	.	50µM*	-2%
CCC(=O)N1c2ccccc2CC1C(=O)NCCCN1CCN(c2cccc(Cl)c2)CC1 (centres undefined)	.	34%	.	-21%	.	-14%	.
